From PubChem BioAssay (NCI)
Compounds without any hit were thinned out: in the full panel of roughly 83,000, 20% have a hit.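 Treatment: one concentration, 48 hours, 96-well format. Scoring: percent growth, with anything below 10 considered active.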 Values without a mark were called inactive. The source made the active and inactive calls.

What was measured:
Experiment in all cases: NCI-60 one-dose screen, 48 h (100 = growth as untreated, 0 = no growth, -100 = all killed)
Settings in all cases: 10 µM unless noted
DU-145 prostate = tested on: DU-145 prostate
K-562 leukemia = tested on: K-562 leukemia
MALME-3M melanoma = tested on: MALME-3M melanoma
MDA-MB-231 breast = tested on: MDA-MB-231 breast
RXF 393 renal = tested on: RXF 393 renal
SF-268 CNS = tested on: SF-268 CNS
SF-295 CNS = tested on: SF-295 CNS
SF-539 CNS = tested on: SF-539 CNS
UACC-257 melanoma = tested on: UACC-257 melanoma
M14 melanoma = tested on: M14 melanoma
HCT-15 colon = tested on: HCT-15 colon
HT29 colon = tested on: HT29 colon
SNB-75 CNS = tested on: SNB-75 CNS
SNB-19 CNS = tested on: SNB-19 CNS
U251 CNS = tested on: U251 CNS
PC-3 prostate = tested on: PC-3 prostate
SK-MEL-5 melanoma = tested on: SK-MEL-5 melanoma
UACC-62 melanoma = tested on: UACC-62 melanoma
LOX IMVI melanoma = tested on: LOX IMVI melanoma
SK-MEL-28 melanoma = tested on: SK-MEL-28 melanoma

| Compound | growth (DU-145 prostate) [%] | growth (K-562 leukemia) | growth (MALME-3M melanoma) | growth (MDA-MB-231 breast) | growth (RXF 393 renal) | growth (SF-268 CNS) | growth (SF-295 CNS) | growth (SF-539 CNS) | growth (UACC-257 melanoma) | growth (M14 melanoma) | growth (HCT-15 colon) | growth (HT29 colon) | growth (SNB-75 CNS) | growth (SNB-19 CNS) [%] | growth (U251 CNS) [%] | growth (PC-3 prostate) | growth (SK-MEL-5 melanoma) | growth (UACC-62 melanoma) | growth (LOX IMVI melanoma) | growth (SK-MEL-28 melanoma) |
| --- | --- | --- | --- | --- | --- | --- | --- | --- | --- | --- | --- | --- | --- | --- | --- | --- | --- | --- | --- | --- |
| Cn1cc(-c2csc(-c3c[nH]c4ccc(F)cc34)n2)c2ccnc(Cl)c21 | 51.2 | 53.3% | 121% | 60.9% | 67.8% | 92% | 85% | 68.9% | 39.3% | 57.4% | 5.69% (active) | 29.8% | 77.5% | 91.4 | 49.6 | 62.1% | 63.2% | 70.6% | 67.5% | 93.5% |
| Nn1c(=O)c(=O)[nH]c2c(cnn2-c2ccccc2)c1=O | 114 | 96.4% | 106% | 105% | 113% | 99.7% | 102% | 99.8% | 107% | 110% | 101% | 110% | 92.5% | 103 | 105 | 106% | 101% | 102% | 101% | 113% |
| CCOC(=O)/C=C1\S/C(=N\Nc2cc(=O)[nH]c3ccccc23)N(c2ccccc2)C1=O | 109 | 98.2% | 101% | 97.8% | 103% | 104% | 103% | 96.9% | 107% | 101% | 98.7% | 113% | 80.1% | 100 | 94.2 | 95.4% | 104% | 97% | 97.2% | 110% |
| O=C(/C=C/c1ccc(Cl)cc1)c1cccc(OCCCOc2cccc(C(=O)/C=C/c3ccc(Cl)cc3)c2)c1 | 113 | 88.8% | 109% | 110% | 106% | 105% | 100% | 112% | 98.6% | 98.6% | 90.3% | 98.6% | 91.5% | 99.1 | 86.3 | 104% | 102% | 90% | 99.1% | 102% |
| CNC(C)[C@H]1CCC2C3CC=C4C(=O)[C@@H](NC(=O)C=C(C)C)CC[C@]4(C)C3CC[C@@]21C (stereo not given in full) | 52.9 | -62.1% (active) | -52.2% (active) | -12.4% (active) | -59% (active) | -15.7% (active) | -8.38% (active) | -92.5% (active) | -30.8% (active) | -53.7% (active) | -54.1% (active) | -52% (active) | 22.5% | 53.4 | 18.2 | 6.67% (active) | -89.8% (active) | -67.2% (active) | -54% (active) | -86.1% (active) |
| O=C(CSc1nc(-c2ccccc2)cc(=O)[nH]1)Nc1nc(-c2ccccc2)cs1 | 97.8 | 87.7% | 110% | 116% | 87.4% | 93.8% | 76.4% | 113% | 94.6% | 117% | 89.7% | 99.1% | 85.9% | 105 | 99.9 | 78.8% | 85.7% | 69.1% | 96.6% | 111% |
| O=C(Nc1ccc(Cl)cc1)Oc1c(Cl)c(Cl)c(Cl)c(Cl)c1Cl | 97.9 | 89.9% | 93.7% | 92.9% | 106% | 92.9% | 83.2% | 94.8% | 100% | 96.8% | 94.5% | 96.1% | 83.3% | 98.1 | 98 | 89.4% | 95.3% | 81.3% | 86.1% | 105% |
| COc1ccc(C(=S)N2CCN(c3ccc(Cl)cc3)CC2)cc1 | 113 | 88% | 125% | 76.7% | 126% | 100% | 117% | 102% | 96.1% | 99.7% | 116% | 102% | 112% | 86.3 | 101 | 103% | 96.8% | 84.5% | 104% | 110% |
| O=C(Nc1ncc(Cc2ccccc2)s1)c1ccc2c(c1)OCCCO2 | 27.5 | 9.28% (active) | 51% | 44% | -10% (active) | 60.4% | 15.2% | -9.3% (active) | 41.4% | 3.29% (active) | 21.5% | 9.72% (active) | 34.3% | 37.4 | 35.4 | 27.7% | 8.06% (active) | 29% | 29.9% | 36.8% |
| CC1=CC(c2ccco2)=C2C(N)=NNC2N1 (stereo not given) | 110 | 99.6% | 92.5% | 92.1% | 119% | 98.7% | 98.2% | 81.1% | 102% | 104% | 99.7% | 104% | 64% | 92.9 | 96.8 | 101% | 101% | 89.3% | 98.3% | 96.5% |
| O=C(N/N=C\c1cccc([N+](=O)[O-])c1)N/N=C/c1cccc([N+](=O)[O-])c1 | 116 | 99.4% | 109% | 100% | 106% | 102% | 106% | 111% | 97.4% | 113% | 109% | 114% | 88.8% | 100 | 97.3 | 91.5% | 95.9% | 92.5% | 103% | 110% |
| CCOC(=O)C1=C(C)C(Cl)=N/C1=C\c1[nH]c(Cl)c(C)c1C(=O)OCC | 111 | 91% | 107% | 93% | 115% | 101% | 111% | 100% | 91.4% | 87.1% | 99.1% | 91.9% | 84.5% | 101 | 94.1 | 76.3% | 96.8% | 97.4% | 93.9% | 122% |
| COC(=O)c1c2c(n3ccccc13)C(=O)c1ccccc1C2=O | 69.4 | 54.9% | 55.8% | 64.4% | 72.1% | 74% | 64.5% | 89.5% | 70.4% | 63.6% | 51.4% | 55.3% | 113% | 62.5 | 61.6 | 47.2% | 18.1% | 65.7% | 49.3% | 106% |
| CC1=C2[C@@H](CC1)[C@]1(C)O[C@@](c3ccccc3)(C[C@H]1OC(=O)CO)[C@H]2OC(=O)/C=C/c1ccccc1 | 97.8 | 70.6% | 88.6% | 91.4% | 36.2% | 33.1% | 91% | 111% | 103% | 96.8% | 92.6% | 87.2% | -50.7% (active) | 96.1 | 88.4 | 63.2% | 88.9% | 79% | 82.1% | 117% |
| Cc1ccc2nc(-c3ccc(C(=O)NNC(=S)Nc4ccccc4)cc3)[nH]c2c1 | 102 | 62.5% | 94.5% | 99.6% | 91.1% | 99.7% | 90% | 99.4% | 102% | 88.6% | 87.1% | 92.5% | 99.9% | 97.8 | 103 | 85% | 94.2% | 98.9% | 87.1% | 95.3% |
| Cc1nc2cc(O)c(O)cc2cc1Oc1ccc(NC(=O)Nc2ccc(Cl)c(Cl)c2)cc1 | 60.3 | 53.9% | 85.2% | 45% | 20.4% | 65.5% | 95.9% | 56.9% | 88.5% | 80.7% | 37.2% | 48% | 75.8% | 49 | 41.4 | 39.3% | -42.2% (active) | 84.5% | 0.463% (active) | 79.1% |
